In the OligoGym collection:

biological target: RNF167; assay: pooled miR-30 sensor sort-seq; sequence = guide strand; settings: shRNA
Also: reference of the scale not given here.

| Sequence | sensor-assay potency score (higher = more potent) |
| --- | --- |
| TTTGGTAAGTCGATTCCGCTGG | 0.435 |
| TACAACGAGCTATCATTACTGC | -0.205 |
| TTGTGTACTACAGCGGCACCAT | -0.0886 |
| TTGGTAAGTCGATTCCGCTGGA | 0.395 |
| TTCCTCACTATTCCACACCATG | -1.35 |
| TCACATTGTGTACTACAGCGGC | -0.461 |
| ATGTGTAGGAATCTGTTTCAGT | -0.804 |
| TTCCGGGTCTGAGTGAGCCAGG | -1.12 |
| TTCCTCTTGGTCTTCGTCCCCA | -0.474 |
| AAGACTGACCCATTGACCGGGG | -0.25 |
| TACTCGGAGCTTCTCTCCCCAA | -1.19 |

biological target: RNF170; assay: as above; settings: shRNA

| Sequence | sensor-assay potency score (higher = more potent) |
| --- | --- |
| TACATTAGCTCAGATATCCTAG | 0.22 |
| TTCCAGACAACATAGAATCAAG | -0.928 |
| TAAGATAGAAAAAAGCTCCCAT | 0.565 |
| ATTCTCTCCATAATAGATCTGG | -0.226 |
| TATAACTGAATCATCATCCAGT | 0.606 |
| TATATTATCATATAGGTACCTG | -0.52 |
| TTATCATATAGGTACCTGCTGA | -0.705 |
| TAATATTAGAACTTCAAACATG | -0.991 |
| TAGATCCATAATTCTCTCCATA | -0.793 |
| TTAATCTAAGTAATTCTGGGGA | 0.33 |
| TAATTAATCTAAGTAATTCTGG | -0.536 |
| ATGCAATCTCAGAACATCCTGA | -0.378 |
